According to PubChem BioAssay (Tox21):
Results filed as inconclusive are left out. Activity calls are given as the source filed them. Unless noted, calls follow the shape of the dose curve; as a rule, active = well fitted curve in the direction sought with a large enough effect in the repeat runs; inconclusive = weak or mixed curves; inactive = no such curve, though single readings can be large; an effect the other way counts as inactive or inconclusive.

How the values were obtained:
[1] = A CellTox Green Cytotoxicity Assay to monitor cytotoxicity in HepG2 cells - 0 hour (AID 1224882); details: CellTox Green fluorescence; series mostly up to 76.8 µM; also: nearly all actives have a fitted effect of over 35% in size
How it was run: (§1)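 Nonlytic assay: viable cells exclude the dye, so fluorescence scales with cell death. HepG2 at 600 cells/well, compounds added after 5 h, signal read across 40 h.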

[2] = A CellTox Green Cytotoxicity Assay to monitor cytotoxicity in HepG2 cells - 32 hour (AID 1224883); details: CellTox Green fluorescence; series mostly up to 76.8 µM; also: nearly all actives have a fitted effect of over 50% in size; also: potency is read from the fitted curve at half-maximal effect
How it was run: as §1

[3] = A CellTox Green Cytotoxicity Assay to monitor cytotoxicity in HEK293 cells - 8 hour (AID 1224884); details: CellTox Green fluorescence; series mostly up to 76.8 µM; also: nearly all actives have a fitted effect of over 35% in size; also: potency is read from the fitted curve at half-maximal effect
How it was run: (§2)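 Seeding of HEK293 cells together with cytotoxicity dye preceded a 5 h incubation at 37 C/5% CO2. Test compounds in DMSO were then added and fluorescence monitored across 40 h.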

[4] = qHTS RealTime-Glo MT Cell Viability Assay in HepG2 cells - 16 hour (AID 1224885); details: RealTime-Glo luminescence; series mostly up to 76.8 µM; also: nearly all actives have a fitted effect of over 50% in size; also: potency is read from the fitted curve at half-maximal effect
How it was run: (§3)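 Compound treatment began 5 h after plating HepG2 cells (600/well) with NanoLuc luciferase and prosubstrate. Plates stayed at 37 C for 40 h; luminescence was captured at six time points, 0 h through 40 h.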

[5] = qHTS RealTime-Glo MT Cell Viability Assay in HEK293 cells - 24 hour (AID 1224886); details: RealTime-Glo luminescence; series mostly up to 76.8 µM; also: nearly all actives have a fitted effect of over 50% in size; also: potency is read from the fitted curve at half-maximal effect
How it was run: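 Quantitative high-throughput screen of the Tox21 10K library in HEK293: cells and RealTime-Glo reagents plated together, compound added at 5 h, luminescence monitored through 40 h at 37 C.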

[6] = qHTS RealTime-Glo MT Cell Viability Assay in HEK293 cells - 8 hour (AID 1224887); details: RealTime-Glo luminescence; series mostly up to 76.8 µM; also: top concentration of the series differs between compounds; nearly all actives have a fitted effect of over 50% in size
How it was run: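 Tox21 screen in HEK293 using RealTime-Glo MT chemistry, with cells and reagent co-dispensed. Luminescence proportional to viable cell number was captured at intervals during 40 h compound exposure at 37 C.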

[7] = A CellTox Green Cytotoxicity Assay to monitor cytotoxicity in HEK293 cells - 16 hour (AID 1224888); details: CellTox Green fluorescence; series mostly up to 76.8 µM; also: nearly all actives have a fitted effect of over 35% in size; also: potency is read from the fitted curve at half-maximal effect
How it was run: as §2

[8] = A CellTox Green Cytotoxicity Assay to monitor cytotoxicity in HepG2 cells - 8 hour (AID 1224890); details: CellTox Green fluorescence; series mostly up to 76.8 µM; also: nearly all actives have a fitted effect of over 45% in size
How it was run: as §1

[9] = qHTS assay to identify small molecule antagonists of the estrogen receptor alpha (ER-alpha) signaling pathway using the BG1 cell line in the presence of 0.1 nM 17-beta-estradiol - cell viability counter screen (AID 1259241); details: VM7Luc4E2 (BG1) viability, CellTiter-Fluor protease, 22 h, 0.1 nM estradiol agonist added; series mostly up to 92.4 µM; also: nearly all actives have a fitted effect of over 40% in size; also: potency is read from the fitted curve at half-maximal effect
How it was run: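 Cytotoxicity counter-screen: live-cell protease activity measured by fluorescence (30 min reagent step) in the same wells. Cells were VM7Luc4E2 with endogenous ER-alpha and ERE-driven luciferase, treated 22 hr at 37C alongside 0.1 nM 17beta-estradiol final.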

[10] = qHTS assay to identify small molecule antagonists of the androgen receptor (AR) signaling pathway using the MDA cell line in the presence of 0.5 nM R1881 - cell viability counter screen (AID 1259242); details: MDA-kb2 viability, CellTiter-Fluor protease fluorescence, 16 h; series mostly up to 92.4 µM; also: nearly all actives have a fitted effect of over 45% in size
How it was run: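 R1881 at 0.5 nM final stimulated MDA-kb2 cells during 16 hr compound treatment at 37C. Cytotoxicity read: CellTiter-Fluor fluorescence after 30 min.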

[11] = target: Androgen receptor (Homo sapiens) (UniProt P10275); assay: qHTS assay to identify small molecule antagonists of the androgen receptor (AR) signaling pathway using the MDA cell line in the presence of 0.5 nM R1881 (AID 1259243); details: MDA-kb2 MMTV-luciferase, R1881 0.5 nM, 16 h; series mostly up to 92.4 µM; also: nearly all actives have a fitted effect of over 50% in size; also: potency is read from the fitted curve at half-maximal effect
How it was run: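 We exposed MDA-kb2 cells to compounds under 0.5 nM R1881 stimulation for 16 hr at 37C and quantified MMTV-driven luciferase by luminescence.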

[12] = qHTS assay to identify small molecule phospholipidosis (PLD) inducers (AID 1259344; active = well fitted curve in the direction sought with a large enough effect; an effect the other way counts as inactive or inconclusive); details: HepG2 phospholipidosis, LipidTOX Red imaging, 24 h; series mostly up to 38.3 µM
How it was run: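 Phospholipidosis is scored by imaging LipidTOX-stained pits in HepG2 cells exposed to compound for 24 h at 37 C; pit counts and integrated intensities per well and per cell serve as outputs.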

[13] = qHTS assay to identify small molecule HDAC inhibitors (AID 1259364); details: HCT-116 HDAC-Glo I/II luminescence, 2 h; series mostly up to 92.4 µM; also: potency is read from the fitted curve at half-maximal effect;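 also: wild-type HCT-116 cells with endogenous class I/II HDAC activity; nearly all actives have a fitted effect of over 45% in size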
How it was run: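 Relative class I and II HDAC activity is taken from the luminogenic signal in HCT-116 cells, with compound exposure 2 hr and reagent development 30 min at room temperature.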

[14] = qHTS assay to identify small molecule HDAC inhibitors - cell viability counter screen (AID 1259365); details: HCT-116 viability, CellTiter-Glo ATP luminescence, 2 h; series mostly up to 92.4 µM; also: nearly all actives have a fitted effect of over 50% in size; also: potency is read from the fitted curve at half-maximal effect
How it was run: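 CellTiter-Glo luminescence (30 min, room temperature) reported viability after a 2 h compound exposure at 37 C. Cells: wild-type HCT-116, 1,500 per well, seeded the night before.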

[15] = qHTS assay to identify small molecule agonists of the sonic hedgehog signaling (Shh) pathway - cell viability counter screen (AID 1259366); details: NIH/3T3 Gli1-Luc viability, CellTiter-Fluor, 24 h; series mostly up to 92.4 µM; also: nearly all actives have a fitted effect of over 50% in size
How it was run: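 Cytotoxicity counter screen: CellTiter-Fluor reagent added after 23 h compound exposure, then 1 h at 37C and fluorescence read. Cells were 3T3 Gli1-Luc, seeded 2,000 per well and dosed 4 h post-plating.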

[16] = qHTS assay to identify small molecule agonists of the sonic hedgehog signaling (Shh) pathway (AID 1259368; calls by dose curve;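 also: NIH/3T3-derived 3T3Gli1-Luc cells carrying a stable Gli1-driven firefly luciferase reporter; nearly all actives have a fitted effect of over 15% in size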); details: NIH/3T3 Gli1-Luc reporter, luciferase, 24 h; series mostly up to 92.4 µM
How it was run: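 Mouse fibroblast (NIH/3T3) reporter cells with stably integrated Gli1-Luc were treated 24 hr with compound; firefly luciferase luminescence served as the read-out.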

[17] = qHTS assay to identify small molecule antagonists of the sonic hedgehog signaling (Shh) pathway (AID 1259369; calls by dose curve; also: nearly all actives have a fitted effect of over 45% in size; also: potency is read from the fitted curve at half-maximal effect); details: NIH/3T3 Gli1-Luc reporter, Shh antagonist, luminescence 24 h; series mostly up to 92.4 µM
How it was run: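 Conditioned medium drives Shh signalling in 3T3Gli1-Luc cells; compounds in DMSO co-applied, 24hr at 37 C, then luciferase luminescence.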

[18] = qHTS RealTime-Glo MT Cell Viability Assay in HepG2 cells - 0 hour (AID 1224889); details: RealTime-Glo luminescence; series mostly up to 76.8 µM; also: nearly all actives have a fitted effect of over 50% in size; also: potency is read from the fitted curve at half-maximal effect
How it was run: as §3

[19] = target: Estrogen receptor (Homo sapiens) (UniProt P03372); assay: qHTS assay to identify small molecule antagonists of the estrogen receptor alpha (ER-alpha) signaling pathway using the BG1 cell line in the presence of 0.1 nM 17-beta-estradiol (AID 1259244); details: VM7Luc4E2 (BG1) ERE-luciferase, antagonist mode, 0.1 nM E2, 22 h; series mostly up to 92.4 µM; also: nearly all actives have a fitted effect of over 50% in size
How it was run: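 VM7Luc4E2; 4xERE-luciferase; 0.1 nM E2 final; 22 h co-incubation, 37C; ONE-Glo luminescence after 30 min at room temperature.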

[20] = qHTS assay to identify small molecule antagonists of the sonic hedgehog signaling (Shh) pathway - cell viability counter screen (AID 1259367); details: NIH/3T3 Gli1-Luc viability, CellTiter-Fluor, 24 h; series mostly up to 92.4 µM; also: nearly all actives have a fitted effect of over 55% in size
How it was run: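 Cells: 3T3 Gli1-Luc, 2,000/well, 4 hr pre-incubation. Compounds in DMSO, then conditioned medium. Incubation 24 hr, 37C, 5% CO2. CellTiter-Fluor at 23 hr, 1 hr, fluorescence.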

Measured: Potency

Estrogen receptor (Homo sapiens), sequence (P03372 whole entry, looked up): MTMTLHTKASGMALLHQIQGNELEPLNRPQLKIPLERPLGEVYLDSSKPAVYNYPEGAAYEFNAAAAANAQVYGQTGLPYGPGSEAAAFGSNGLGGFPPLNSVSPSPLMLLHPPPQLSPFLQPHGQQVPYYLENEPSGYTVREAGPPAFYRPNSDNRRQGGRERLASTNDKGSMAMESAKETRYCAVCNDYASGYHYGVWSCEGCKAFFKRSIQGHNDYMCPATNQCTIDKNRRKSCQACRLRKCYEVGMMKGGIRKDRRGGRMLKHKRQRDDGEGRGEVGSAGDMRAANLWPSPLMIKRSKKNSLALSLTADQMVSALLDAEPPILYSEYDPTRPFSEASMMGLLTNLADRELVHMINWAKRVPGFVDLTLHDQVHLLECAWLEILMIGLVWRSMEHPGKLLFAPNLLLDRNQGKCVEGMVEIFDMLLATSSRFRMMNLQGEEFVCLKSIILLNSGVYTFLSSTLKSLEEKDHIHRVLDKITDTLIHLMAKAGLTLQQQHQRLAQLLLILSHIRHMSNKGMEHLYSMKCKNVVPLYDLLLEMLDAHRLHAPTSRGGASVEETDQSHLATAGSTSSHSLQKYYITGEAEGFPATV
Androgen receptor (Homo sapiens), sequence (P10275 whole entry, looked up): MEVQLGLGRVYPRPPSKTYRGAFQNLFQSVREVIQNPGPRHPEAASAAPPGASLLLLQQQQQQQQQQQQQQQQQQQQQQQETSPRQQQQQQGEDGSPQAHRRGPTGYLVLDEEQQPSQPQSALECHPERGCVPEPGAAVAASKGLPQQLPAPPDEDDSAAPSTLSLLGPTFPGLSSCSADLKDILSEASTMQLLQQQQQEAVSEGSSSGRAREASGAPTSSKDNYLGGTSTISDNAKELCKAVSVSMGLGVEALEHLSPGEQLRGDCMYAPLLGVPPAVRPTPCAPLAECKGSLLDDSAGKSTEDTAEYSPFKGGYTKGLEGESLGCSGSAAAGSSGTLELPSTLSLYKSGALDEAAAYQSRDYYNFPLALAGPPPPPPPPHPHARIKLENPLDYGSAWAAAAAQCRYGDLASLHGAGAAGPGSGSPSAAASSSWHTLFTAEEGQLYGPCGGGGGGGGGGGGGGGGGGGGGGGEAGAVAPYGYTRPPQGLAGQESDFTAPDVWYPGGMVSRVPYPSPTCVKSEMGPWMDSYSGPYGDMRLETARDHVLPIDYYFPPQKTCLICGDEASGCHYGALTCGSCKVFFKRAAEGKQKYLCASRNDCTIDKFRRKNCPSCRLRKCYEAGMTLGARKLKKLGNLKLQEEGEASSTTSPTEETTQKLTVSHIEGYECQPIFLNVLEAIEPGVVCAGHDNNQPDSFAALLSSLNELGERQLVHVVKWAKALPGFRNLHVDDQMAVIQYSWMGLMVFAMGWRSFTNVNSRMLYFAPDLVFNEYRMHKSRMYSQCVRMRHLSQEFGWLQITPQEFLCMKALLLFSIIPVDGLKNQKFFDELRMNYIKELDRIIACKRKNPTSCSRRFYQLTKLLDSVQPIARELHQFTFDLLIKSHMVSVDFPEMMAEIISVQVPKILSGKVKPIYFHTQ

CCCSP(=O)(OCC)SCCC
not listed: [18] | [19] | [20]
inactive: all other assays above

CCOC(=O)OC1=C(c2cc(C)ccc2C)C(=O)NC12CCC(OC)CC2 (stereo unspecified)
active: [17] 17.2 µM
not listed: [6] | [11] | [12]
inactive: all other assays above

COP(=O)(CCC(=O)NCO)OC
not listed: [6] | [8] | [12] | [17]
inactive: all other assays above

COc1ccc([N+](=O)[O-])cc1O
not listed: [6] | [12]
inactive: all other assays above

Oc1c(Cl)c(Cl)cc(Cl)c1Cl
active: [5] 47.6 µM | [11] 66.7 µM
inactive: [1] | [2] | [3] | [4] | [18] | [8] | [9] | [14] | [16]

CCOP(=S)(OCC)SCS(=O)(=O)CC
not listed: [5] | [6] | [8] | [12] | [15]
inactive: all other assays above

CC(=O)[O-].[Tl+]
not listed: [5] | [11] | [12] | [15] | [17] | [19]
inactive: all other assays above

[Hg+2].[I-].[I-]
inactive: [1] | [16]
active: [2] 7.76 µM | [3] 49 µM | [4] 11 µM | [5] 3.09 µM | [7] 43.6 µM | [18] 24.5 µM | [9] 30.6 µM | [13] 24.3 µM | [14] 61.1 µM

CCOC(=O)C1(c2ccccc2)CCN(CCC(C#N)(c2ccccc2)c2ccccc2)CC1
active: [11] 29.8 µM
not listed: [4] | [17]
inactive: all other assays above

COc1ccc(/C(=C/C(=O)N2CCOCC2)c2ccc(Cl)cc2)cc1OC
active: [11] 1.54 µM
not listed: [5] | [6] | [12] | [17] | [18] | [19] | [20]
inactive: all other assays above

CCCCOP(=O)(CCCC)OCCCC
not listed: [5] | [6] | [12] | [19]
inactive: all other assays above
